# Reference: article PMC7862700, “An all-to-all approach to the identification of sequence-specific readers for epigenetic DNA modifications on cytosine”
# Tests used:
# Experiment in all cases: DAPPL (digital affinity profiling via proximity ligation, sequencing); 10 mM Tris-HCl pH 7.5, 50 mM NaCl, 1 mM DTT, 4% glycerol, room temperature, 30 min; GST-TFs on glutathione beads, 16-mer random dsDNA library, 0.1% formaldehyde crosslink after washing; high values mean tight binding
# FLI1 = biological target: T1, FLI1 (Homo sapiens, UniProt Q01543 1-452); conditions: protein: recombinant; tags: N-terminal GST; dsDNA, one strand shown
# T1 sequence: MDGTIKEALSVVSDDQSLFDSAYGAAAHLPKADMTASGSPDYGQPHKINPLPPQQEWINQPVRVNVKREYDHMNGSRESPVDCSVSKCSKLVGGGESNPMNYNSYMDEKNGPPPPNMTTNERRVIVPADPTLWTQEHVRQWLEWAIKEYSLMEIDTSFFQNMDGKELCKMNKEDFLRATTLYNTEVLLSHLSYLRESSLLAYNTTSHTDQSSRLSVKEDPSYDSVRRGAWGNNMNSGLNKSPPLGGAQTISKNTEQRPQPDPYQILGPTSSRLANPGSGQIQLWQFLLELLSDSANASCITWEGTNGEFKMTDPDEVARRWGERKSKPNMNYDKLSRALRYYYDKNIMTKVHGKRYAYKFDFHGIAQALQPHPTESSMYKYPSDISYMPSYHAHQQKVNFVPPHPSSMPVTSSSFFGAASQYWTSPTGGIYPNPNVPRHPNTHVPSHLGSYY
# Method in brief: (§1)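 Binding signal is defined as a hexamer's read frequency for one factor over its frequency for the tag-only sample. To obtain reads, GST-fused human transcription factors were expressed in yeast, captured on glutathione beads, barcoded with DNA and pooled with that sample. Pools met 200 nmole of a 16-mer random double-stranded DNA library in Tris/NaCl/DTT/glycerol buffer for 30 min at room temperature before washing, 0.1% formaldehyde crosslinking, proximity ligation (BsaI/T4 ligase, 1 h, 37 °C), PCR and Illumina NextSeq500 sequencing.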
# ELK1 = biological target: T2, ELK1 (Homo sapiens, UniProt P19419 1-428); conditions: protein: recombinant; tags: N-terminal GST; dsDNA, one strand shown
# T2 sequence: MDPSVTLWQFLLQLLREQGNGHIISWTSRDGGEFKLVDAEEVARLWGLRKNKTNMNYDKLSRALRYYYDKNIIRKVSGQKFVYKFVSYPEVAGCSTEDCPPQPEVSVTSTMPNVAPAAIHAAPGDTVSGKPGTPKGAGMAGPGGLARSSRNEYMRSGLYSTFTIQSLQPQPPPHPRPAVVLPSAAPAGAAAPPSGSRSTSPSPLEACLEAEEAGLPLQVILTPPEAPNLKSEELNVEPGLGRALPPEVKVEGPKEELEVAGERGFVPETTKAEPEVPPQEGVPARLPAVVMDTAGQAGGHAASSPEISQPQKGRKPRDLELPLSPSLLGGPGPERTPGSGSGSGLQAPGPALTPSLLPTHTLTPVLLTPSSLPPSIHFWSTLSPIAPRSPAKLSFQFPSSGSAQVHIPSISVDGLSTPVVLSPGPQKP
# Method in brief: as §1
# GABPA = biological target: T3, GABPA (Homo sapiens, UniProt Q06546 1-454); conditions: protein: recombinant; tags: N-terminal GST; dsDNA, one strand shown
# T3 sequence: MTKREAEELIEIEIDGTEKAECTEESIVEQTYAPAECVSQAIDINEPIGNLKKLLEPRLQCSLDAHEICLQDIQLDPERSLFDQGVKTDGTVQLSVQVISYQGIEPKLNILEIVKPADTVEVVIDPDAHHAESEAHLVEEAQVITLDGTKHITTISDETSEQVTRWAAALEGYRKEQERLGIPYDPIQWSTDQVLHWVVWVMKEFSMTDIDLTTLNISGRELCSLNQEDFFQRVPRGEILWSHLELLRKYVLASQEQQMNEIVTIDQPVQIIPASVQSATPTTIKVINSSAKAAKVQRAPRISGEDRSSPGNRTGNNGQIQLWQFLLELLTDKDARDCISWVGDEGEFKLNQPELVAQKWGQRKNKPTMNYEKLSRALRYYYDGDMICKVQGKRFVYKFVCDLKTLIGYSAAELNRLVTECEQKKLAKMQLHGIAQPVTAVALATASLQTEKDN
# Method in brief: as §1
# ERG = biological target: T4, ERG (Homo sapiens, UniProt P11308 1-479); conditions: protein: recombinant; tags: N-terminal GST; dsDNA, one strand shown
# T4 sequence: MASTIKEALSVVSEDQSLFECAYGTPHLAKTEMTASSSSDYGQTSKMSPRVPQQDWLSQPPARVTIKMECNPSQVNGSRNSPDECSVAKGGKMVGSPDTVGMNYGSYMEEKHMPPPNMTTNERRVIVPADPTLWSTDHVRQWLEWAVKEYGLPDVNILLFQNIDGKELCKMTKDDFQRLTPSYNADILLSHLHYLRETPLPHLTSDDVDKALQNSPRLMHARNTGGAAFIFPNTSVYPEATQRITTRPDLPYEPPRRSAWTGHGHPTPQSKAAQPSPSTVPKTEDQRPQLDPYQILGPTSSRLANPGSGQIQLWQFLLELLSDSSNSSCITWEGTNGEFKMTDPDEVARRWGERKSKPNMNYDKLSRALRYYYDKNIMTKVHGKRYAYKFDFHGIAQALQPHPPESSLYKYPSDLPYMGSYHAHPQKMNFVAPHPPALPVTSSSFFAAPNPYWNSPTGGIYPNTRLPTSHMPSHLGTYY
# Method in brief: as §1
# ELF1 = ELF1 (Homo sapiens, UniProt P32519 1-619); conditions: protein: recombinant; tags: N-terminal GST; dsDNA, one strand shown
# Sequence of ELF1 (P32519 whole entry): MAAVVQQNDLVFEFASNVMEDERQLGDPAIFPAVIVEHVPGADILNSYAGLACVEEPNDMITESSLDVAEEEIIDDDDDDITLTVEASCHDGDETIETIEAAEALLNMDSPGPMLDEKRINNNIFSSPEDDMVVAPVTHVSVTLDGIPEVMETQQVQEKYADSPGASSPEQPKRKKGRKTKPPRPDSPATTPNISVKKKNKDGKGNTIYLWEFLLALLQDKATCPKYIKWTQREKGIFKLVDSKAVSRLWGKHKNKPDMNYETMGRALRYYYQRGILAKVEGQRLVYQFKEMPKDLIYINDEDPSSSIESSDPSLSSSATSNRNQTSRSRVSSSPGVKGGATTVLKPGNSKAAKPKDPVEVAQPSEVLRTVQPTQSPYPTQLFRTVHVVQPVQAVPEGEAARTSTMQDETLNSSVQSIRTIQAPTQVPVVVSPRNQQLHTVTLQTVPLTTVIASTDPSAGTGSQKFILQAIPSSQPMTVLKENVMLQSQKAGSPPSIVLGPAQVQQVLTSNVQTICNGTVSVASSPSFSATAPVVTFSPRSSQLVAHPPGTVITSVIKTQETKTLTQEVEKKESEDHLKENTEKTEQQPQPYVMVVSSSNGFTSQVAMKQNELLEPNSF
# Method in brief: as §1
# EHF = biological target: T5, EHF (Homo sapiens, UniProt Q9NZC4 1-300); conditions: protein: recombinant; tags: N-terminal GST; dsDNA, one strand shown
# T5 sequence: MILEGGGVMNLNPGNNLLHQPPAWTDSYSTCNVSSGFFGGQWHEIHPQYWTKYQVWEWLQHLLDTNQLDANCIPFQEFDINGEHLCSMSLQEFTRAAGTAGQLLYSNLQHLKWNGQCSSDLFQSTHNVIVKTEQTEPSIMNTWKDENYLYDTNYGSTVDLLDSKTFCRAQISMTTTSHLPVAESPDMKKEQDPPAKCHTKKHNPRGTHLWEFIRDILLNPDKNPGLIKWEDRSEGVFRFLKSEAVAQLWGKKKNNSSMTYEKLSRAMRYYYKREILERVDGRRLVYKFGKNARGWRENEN
# Method in brief: as §1
# SPI1 = SPI1 (Homo sapiens, UniProt P17947 1-270); conditions: protein: recombinant; tags: N-terminal GST; dsDNA, one strand shown
# Method in brief: as §1
# SPIB = SPIB (Homo sapiens, UniProt Q01892 1-262); conditions: protein: recombinant; tags: N-terminal GST; dsDNA, one strand shown
# Sequence of SPIB (Q01892 whole entry): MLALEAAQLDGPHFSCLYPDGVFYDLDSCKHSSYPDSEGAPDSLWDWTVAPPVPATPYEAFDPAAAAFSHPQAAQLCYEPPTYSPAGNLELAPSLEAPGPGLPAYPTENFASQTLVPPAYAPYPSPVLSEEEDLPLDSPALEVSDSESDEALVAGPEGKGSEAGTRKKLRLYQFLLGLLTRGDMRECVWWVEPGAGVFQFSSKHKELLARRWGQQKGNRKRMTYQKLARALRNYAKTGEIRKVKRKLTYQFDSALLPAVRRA
# Method in brief: as §1
# ELK3 = biological target: T6, ELK3 (Homo sapiens, UniProt P41970 1-407); conditions: protein: recombinant; tags: N-terminal GST; dsDNA, one strand shown
# T6 sequence: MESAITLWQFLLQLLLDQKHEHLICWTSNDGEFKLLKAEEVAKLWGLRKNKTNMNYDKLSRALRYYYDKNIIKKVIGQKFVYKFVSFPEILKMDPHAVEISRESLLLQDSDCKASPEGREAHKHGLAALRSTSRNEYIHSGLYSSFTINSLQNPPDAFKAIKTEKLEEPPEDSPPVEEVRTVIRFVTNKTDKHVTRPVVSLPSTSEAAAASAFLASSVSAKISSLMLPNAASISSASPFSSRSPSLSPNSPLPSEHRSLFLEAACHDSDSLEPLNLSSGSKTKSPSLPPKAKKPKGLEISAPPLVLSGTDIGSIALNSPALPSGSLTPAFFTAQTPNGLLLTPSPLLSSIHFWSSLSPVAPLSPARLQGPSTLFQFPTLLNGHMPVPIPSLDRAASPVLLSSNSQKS
# Method in brief: as §1
# FEV = biological target: T7, FEV (Homo sapiens, UniProt Q99581 1-238); conditions: protein: recombinant; tags: N-terminal GST; dsDNA, one strand shown
# T7 sequence: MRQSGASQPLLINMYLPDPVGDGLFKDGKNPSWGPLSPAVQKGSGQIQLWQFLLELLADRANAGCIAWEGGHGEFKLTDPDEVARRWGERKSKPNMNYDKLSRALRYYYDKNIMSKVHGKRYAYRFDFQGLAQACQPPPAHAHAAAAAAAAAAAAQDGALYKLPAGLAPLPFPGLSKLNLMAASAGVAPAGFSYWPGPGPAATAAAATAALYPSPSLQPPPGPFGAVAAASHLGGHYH
# Method in brief: as §1
# ETV5 = ETV5 (Homo sapiens, UniProt P41161 1-510); conditions: protein: recombinant; tags: N-terminal GST; dsDNA, one strand shown
# Sequence of ETV5 (P41161 whole entry): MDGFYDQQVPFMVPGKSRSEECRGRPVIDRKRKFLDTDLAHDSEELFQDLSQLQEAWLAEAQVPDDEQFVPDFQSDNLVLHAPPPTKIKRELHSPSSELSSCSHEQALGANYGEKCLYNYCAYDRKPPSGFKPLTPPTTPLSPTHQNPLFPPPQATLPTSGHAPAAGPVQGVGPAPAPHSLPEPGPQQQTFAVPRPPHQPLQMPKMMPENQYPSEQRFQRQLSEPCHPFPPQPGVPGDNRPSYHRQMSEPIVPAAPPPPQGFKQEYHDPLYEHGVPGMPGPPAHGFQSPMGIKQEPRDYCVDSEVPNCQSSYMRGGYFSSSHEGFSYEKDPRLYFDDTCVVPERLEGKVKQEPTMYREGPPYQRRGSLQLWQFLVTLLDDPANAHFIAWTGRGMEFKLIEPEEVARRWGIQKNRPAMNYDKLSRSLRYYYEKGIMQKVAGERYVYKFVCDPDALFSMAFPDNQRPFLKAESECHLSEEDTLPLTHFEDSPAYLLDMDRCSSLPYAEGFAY
# Method in brief: as §1
# HSF1 = HSF1 (Homo sapiens, UniProt Q00613 1-529); conditions: protein: recombinant; tags: N-terminal GST; chain copies: 3; dsDNA, one strand shown
# Sequence of HSF1 (Q00613 whole entry): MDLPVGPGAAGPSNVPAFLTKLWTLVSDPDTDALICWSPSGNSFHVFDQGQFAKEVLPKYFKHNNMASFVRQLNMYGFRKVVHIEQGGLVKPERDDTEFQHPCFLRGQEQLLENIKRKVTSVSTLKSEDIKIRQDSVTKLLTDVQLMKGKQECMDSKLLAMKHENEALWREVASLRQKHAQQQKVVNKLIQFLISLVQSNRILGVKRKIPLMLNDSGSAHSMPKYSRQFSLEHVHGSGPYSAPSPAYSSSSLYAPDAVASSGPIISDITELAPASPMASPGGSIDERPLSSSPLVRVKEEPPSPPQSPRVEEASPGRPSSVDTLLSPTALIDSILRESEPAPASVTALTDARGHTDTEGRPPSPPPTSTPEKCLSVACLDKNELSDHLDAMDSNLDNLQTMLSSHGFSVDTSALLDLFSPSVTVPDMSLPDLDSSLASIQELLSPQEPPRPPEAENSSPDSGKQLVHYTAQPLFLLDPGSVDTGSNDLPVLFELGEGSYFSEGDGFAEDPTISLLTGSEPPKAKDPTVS
# Method in brief: as §1
# SPIC = biological target: T8, SPIC (Homo sapiens, UniProt Q8N5J4 1-248); conditions: protein: recombinant; tags: N-terminal GST; dsDNA, one strand shown
# T8 sequence: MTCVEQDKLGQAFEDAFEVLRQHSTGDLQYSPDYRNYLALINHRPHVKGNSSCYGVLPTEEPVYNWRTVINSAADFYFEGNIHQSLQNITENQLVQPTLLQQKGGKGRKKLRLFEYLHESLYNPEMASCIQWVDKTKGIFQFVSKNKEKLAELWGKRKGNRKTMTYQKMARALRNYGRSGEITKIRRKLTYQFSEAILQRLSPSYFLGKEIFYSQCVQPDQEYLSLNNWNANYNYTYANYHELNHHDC
# Method in brief: as §1
# ELF4 = ELF4 (Homo sapiens, UniProt Q99607 1-663); conditions: protein: recombinant; tags: N-terminal GST; dsDNA, one strand shown
# Sequence of ELF4 (Q99607 whole entry): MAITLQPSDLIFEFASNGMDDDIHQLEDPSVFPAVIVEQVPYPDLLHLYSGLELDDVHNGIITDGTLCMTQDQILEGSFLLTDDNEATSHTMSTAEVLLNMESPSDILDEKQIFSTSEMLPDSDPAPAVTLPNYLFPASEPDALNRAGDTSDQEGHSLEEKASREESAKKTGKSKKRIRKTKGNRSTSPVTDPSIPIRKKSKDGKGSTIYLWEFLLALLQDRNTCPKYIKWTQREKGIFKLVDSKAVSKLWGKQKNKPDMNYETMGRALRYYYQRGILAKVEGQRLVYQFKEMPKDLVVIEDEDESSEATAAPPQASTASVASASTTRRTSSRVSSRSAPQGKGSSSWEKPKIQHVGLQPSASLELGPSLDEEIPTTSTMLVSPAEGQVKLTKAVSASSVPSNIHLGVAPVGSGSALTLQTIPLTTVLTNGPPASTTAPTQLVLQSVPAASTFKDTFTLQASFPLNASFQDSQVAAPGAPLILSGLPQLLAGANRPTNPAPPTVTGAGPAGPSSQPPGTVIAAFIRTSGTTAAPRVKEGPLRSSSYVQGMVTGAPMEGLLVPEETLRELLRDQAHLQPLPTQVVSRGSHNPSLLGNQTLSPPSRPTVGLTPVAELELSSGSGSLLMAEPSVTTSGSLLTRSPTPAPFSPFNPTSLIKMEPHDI
# Method in brief: as §1
# ELK4 = biological target: T9, ELK4 (Homo sapiens, UniProt P28324-2 1-405); conditions: protein: recombinant; tags: N-terminal GST; dsDNA, one strand shown
# T9 sequence: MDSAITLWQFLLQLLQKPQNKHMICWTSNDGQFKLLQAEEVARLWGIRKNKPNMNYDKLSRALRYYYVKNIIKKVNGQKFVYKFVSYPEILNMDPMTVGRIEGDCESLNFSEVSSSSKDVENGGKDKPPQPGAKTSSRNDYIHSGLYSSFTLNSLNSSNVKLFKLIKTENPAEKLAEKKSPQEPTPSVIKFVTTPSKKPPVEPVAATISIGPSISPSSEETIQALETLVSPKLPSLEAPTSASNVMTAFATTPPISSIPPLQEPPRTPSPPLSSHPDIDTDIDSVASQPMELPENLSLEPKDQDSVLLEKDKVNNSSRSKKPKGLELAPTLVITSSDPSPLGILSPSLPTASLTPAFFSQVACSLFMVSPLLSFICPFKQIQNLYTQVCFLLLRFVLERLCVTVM
# Method in brief: as §1
# ETV2 = biological target: T10, ETV2 (Homo sapiens, UniProt O00321 1-342); conditions: protein: recombinant; tags: N-terminal GST; dsDNA, one strand shown
# T10 sequence: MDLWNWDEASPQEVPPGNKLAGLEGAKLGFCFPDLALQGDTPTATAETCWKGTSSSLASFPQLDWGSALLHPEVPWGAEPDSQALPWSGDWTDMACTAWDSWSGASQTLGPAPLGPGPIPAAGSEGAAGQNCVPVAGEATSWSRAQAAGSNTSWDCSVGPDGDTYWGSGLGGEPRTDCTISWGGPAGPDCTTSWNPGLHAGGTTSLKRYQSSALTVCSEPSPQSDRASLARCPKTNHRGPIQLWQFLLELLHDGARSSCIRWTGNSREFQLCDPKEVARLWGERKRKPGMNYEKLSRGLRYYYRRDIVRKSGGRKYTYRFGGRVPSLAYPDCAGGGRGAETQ
# Method in brief: as §1
# ELF3 = biological target: T11, ELF3 (Homo sapiens, UniProt P78545 1-371); conditions: protein: recombinant; tags: N-terminal GST; dsDNA, one strand shown
# T11 sequence: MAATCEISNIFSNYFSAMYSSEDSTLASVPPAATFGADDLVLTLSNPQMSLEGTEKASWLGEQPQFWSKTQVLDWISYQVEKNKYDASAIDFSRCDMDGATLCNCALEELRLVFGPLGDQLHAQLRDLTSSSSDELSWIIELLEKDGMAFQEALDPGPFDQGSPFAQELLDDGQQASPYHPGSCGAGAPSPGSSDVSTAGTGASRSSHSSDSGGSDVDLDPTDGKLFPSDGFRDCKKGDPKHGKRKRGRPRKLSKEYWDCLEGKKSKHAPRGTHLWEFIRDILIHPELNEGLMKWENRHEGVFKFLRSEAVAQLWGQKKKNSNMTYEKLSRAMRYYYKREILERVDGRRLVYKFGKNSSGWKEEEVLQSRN
# Method in brief: as §1
# CRX = CRX (Homo sapiens, UniProt O43186 1-299); conditions: protein: recombinant; tags: N-terminal GST; dsDNA, one strand shown
# Sequence of CRX (O43186 whole entry): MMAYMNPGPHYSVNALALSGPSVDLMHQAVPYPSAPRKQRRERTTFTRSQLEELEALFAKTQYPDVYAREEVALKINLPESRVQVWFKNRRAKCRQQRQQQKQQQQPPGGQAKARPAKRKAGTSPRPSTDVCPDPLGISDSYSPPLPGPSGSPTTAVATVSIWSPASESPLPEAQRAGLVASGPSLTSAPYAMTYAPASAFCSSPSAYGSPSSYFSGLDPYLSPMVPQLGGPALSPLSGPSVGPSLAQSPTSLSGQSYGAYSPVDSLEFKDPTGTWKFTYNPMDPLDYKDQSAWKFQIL
# Method in brief: as §1
# ETV1 = ETV1 (Homo sapiens, UniProt P50549 1-477); conditions: protein: recombinant; tags: N-terminal GST; dsDNA, one strand shown
# Sequence of ETV1 (P50549 whole entry): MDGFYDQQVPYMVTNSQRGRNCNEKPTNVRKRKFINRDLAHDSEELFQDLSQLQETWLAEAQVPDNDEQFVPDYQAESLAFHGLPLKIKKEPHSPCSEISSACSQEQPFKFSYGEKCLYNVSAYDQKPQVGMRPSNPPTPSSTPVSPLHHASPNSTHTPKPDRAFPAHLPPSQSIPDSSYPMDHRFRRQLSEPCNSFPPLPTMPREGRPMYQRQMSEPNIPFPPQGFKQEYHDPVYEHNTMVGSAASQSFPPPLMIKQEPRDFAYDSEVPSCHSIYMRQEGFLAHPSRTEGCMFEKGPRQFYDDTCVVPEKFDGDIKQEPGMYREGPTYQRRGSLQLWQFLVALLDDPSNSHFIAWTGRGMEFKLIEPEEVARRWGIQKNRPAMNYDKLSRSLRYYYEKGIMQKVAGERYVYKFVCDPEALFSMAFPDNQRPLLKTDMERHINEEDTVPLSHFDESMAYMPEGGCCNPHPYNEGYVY
# Method in brief: as §1
sequence,measurement,setting,value
ATCTAA,binding signal,FLI1,"1.21 fold enrichment (6-mer frequency, TF over GST control)"
same,binding signal,ELK1,"1.24 fold enrichment (6-mer frequency, TF over GST control)"
same,binding signal,GABPA,"1.23 fold enrichment (6-mer frequency, TF over GST control)"
same,binding signal,ERG,"1.17 fold enrichment (6-mer frequency, TF over GST control)"
same,binding signal,ELF1,"1.23 fold enrichment (6-mer frequency, TF over GST control)"
same,binding signal,EHF,"1.23 fold enrichment (6-mer frequency, TF over GST control)"
same,binding signal,SPI1,"1.13 fold enrichment (6-mer frequency, TF over GST control)"
same,binding signal,SPIB,"1.21 fold enrichment (6-mer frequency, TF over GST control)"
same,binding signal,ELK3,"1.16 fold enrichment (6-mer frequency, TF over GST control)"
same,binding signal,FEV,"1.14 fold enrichment (6-mer frequency, TF over GST control)"
same,binding signal,ETV5,"1.15 fold enrichment (6-mer frequency, TF over GST control)"
same,binding signal,HSF1,"1.49 fold enrichment (6-mer frequency, TF over GST control)"
same,binding signal,SPIC,"1.13 fold enrichment (6-mer frequency, TF over GST control)"
same,binding signal,ELF4,"1.23 fold enrichment (6-mer frequency, TF over GST control)"
same,binding signal,ELK4,"1.24 fold enrichment (6-mer frequency, TF over GST control)"
same,binding signal,ETV2,"1.22 fold enrichment (6-mer frequency, TF over GST control)"
same,binding signal,ELF3,"1.12 fold enrichment (6-mer frequency, TF over GST control)"
same,binding signal,CRX,"1.83 fold enrichment (6-mer frequency, TF over GST control)"
same,binding signal,ETV1,"1.16 fold enrichment (6-mer frequency, TF over GST control)"
